Values joined by “and” are separate entries in the source; they are usually repeats but may differ in a detail not shown here. Equal entries are not always repeated. Inconclusive results are not listed. Active and inactive are the calls of the source. Unless noted, the call rests on the fitted dose curve; in most records, active means well fitted curve in the direction sought with a large enough effect in the repeat runs; inconclusive means weak or mixed curves; inactive means no such curve, though single readings can be large; an effect the other way counts as inactive or inconclusive.
Legend:
[1] = qHTS assay for small molecules that induce genotoxicity in human embryonic kidney cells expressing luciferase-tagged ATAD5 (AID 651632); further: nearly all actives have a fitted effect of over 15% in size
Procedure, shortened: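 HEK293T cells carrying luciferase-tagged ATAD5 were given compound or DMSO vehicle and incubated 16 hr at 37C, 5% CO2. Luciferase activity was read after 30 min at room temperature with Amplite; a rise signals genotoxic stress.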

[2] = qHTS assay for small molecules that induce genotoxicity in human embryonic kidney cells expressing luciferase-tagged ATAD5 - cell viability (AID 651634; calls by dose curve; further: nearly all actives have a fitted effect of over 25% in size; further: potency means the concentration at half of the fitted maximal effect)
Procedure, shortened: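 HEK293T cells carrying luciferase-tagged ATAD5, 2,000 cells/well, exposed to compound for 15.5 hr at 37C. Viability read as live-cell protease activity by CellTiter-Fluor fluorescence after 30 min at 37C.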

[3] = qHTS assay for small molecule disruptors of the mitochondrial membrane potential - cell viability (AID 720634; calls by dose curve; further: nearly all actives have a fitted effect of over 20% in size; further: potency means the concentration at half of the fitted maximal effect)
Procedure, shortened: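 HepG2 cells, 2,000 per well, attached overnight, then treated 1 hr at 37 C, 5% CO2. Viability read as ATP by CellTiter-Glo luminescence after 30 min at room temperature. Read in the same wells as the m-MPI membrane-potential dye assay.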

[4] = qHTS assay to test for compound auto fluorescence at 535 nm (green) in HepG2 cells (AID 720675)
[5] = qHTS assay to test for compound auto fluorescence at 460 nm (blue) in HEK293 cells (AID 720678)
Procedure, shortened: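 HEK293, 2,000 cells/well, 10% dialyzed FBS; attach 4-5 hr 37C; pin compound or DMSO; o/n 37C/5% CO2; fluorescence 405/460 nm; triamterene-equivalent units.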

[6] = qHTS assay to test for compound auto fluorescence at 590 nm (red) in HEK293 cells (AID 720679)
Procedure, shortened: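 Intensity at 540nm excitation and 590nm emission is reported as Rose Bengal sodium-equivalent autofluorescence. Measurements followed overnight exposure (37C, 5% CO2) of HEK293 cells, 2,000 per well, to 23 nL compound.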

[7] = qHTS assay to test for compound auto fluorescence at 460 nm (blue) in HEK293 cell free culture (AID 720681)
Procedure, shortened: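 Blue fluorescence (Ex 405/Em 460 nm, triamterene-equivalent) was read immediately after pin transfer of compound or DMSO into medium (DMEM, 10% FBS) without cells.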

[8] = qHTS assay to test for compound auto fluorescence at 535 nm (green) in HEK293 cell free culture (AID 720682)
Procedure, shortened: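 Read-out: 485/535 nm fluorescence intensity, calibrated against fluorescein. Medium only (DMEM + 10% FBS, no cells); test compound or DMSO vehicle added by pintool before plate reading.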

[9] = qHTS assay to test for compound auto fluorescence at 590 nm (red) in HEK293 cell free culture (AID 720683)
Procedure, shortened: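 Red-channel autofluorescence of compounds in culture medium (DMEM, 10% FBS), no cells, measured at 540/590 nm. Rose Bengal sodium is the reference fluorophore for equivalence.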

[10] = qHTS assay to test for compound auto fluorescence at 590 nm (red) in HepG2 cell free culture (AID 720684)
Procedure, shortened: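 Plate contents were MEM with 10% FBS plus test compound or DMSO, no cells. Fluorescence was recorded with 540 nm excitation and 590 nm emission.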

[11] = qHTS assay to test for compound auto fluorescence at 460 nm (blue) in HepG2 cell free culture (AID 720685)
Procedure, shortened: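 Compound (23 nL) or DMSO pinned into cell-free MEM with 10% FBS; blue fluorescence read at 405/460 nm excitation/emission, expressed as auto-fluorescence equivalency to triamterene.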

[12] = qHTS assay to test for compound auto fluorescence at 535 nm (green) in HepG2 cell free culture (AID 720686)
[13] = qHTS assay to test for compound auto fluorescence at 460 nm (blue) in HepG2 cells (AID 720687)
Procedure, shortened: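 Blue-channel autofluorescence (Ex/Em 405/460 nm, triamterene-equivalent) was measured after 1 hr compound exposure at 37 C, 5% CO2. Cells were HepG2, plated overnight at 37 C in MEM plus 10% FBS.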

[14] = qHTS assay to test for compound auto fluorescence at 590 nm (red) in HepG2 cells (AID 720674)
Procedure, shortened: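 Red autofluorescence (Ex/Em 540/590 nm, Rose Bengal sodium equivalents) was measured in HepG2 cells, 2,000 per well in MEM plus 10% FBS, plated overnight at 37 C. Readings were taken 1 hr after adding 23 nL compound or DMSO, at 37 C and 5% CO2.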

[15] = qHTS assay to test for compound auto fluorescence at 535 nm (green) in HEK293 cells (AID 720680)
[16] = target: Glucocorticoid receptor (Homo sapiens) (UniProt P04150); experiment: qHTS assay to identify small molecule agonists of the glucocorticoid receptor (GR) signaling pathway (AID 720691; active means well fitted activation curve with a large enough effect in the signal ratio in the repeat runs, not every such curve was filed as active; the % refers to the signal ratio)
Glucocorticoid receptor (Homo sapiens), sequence (P04150 whole entry, looked up): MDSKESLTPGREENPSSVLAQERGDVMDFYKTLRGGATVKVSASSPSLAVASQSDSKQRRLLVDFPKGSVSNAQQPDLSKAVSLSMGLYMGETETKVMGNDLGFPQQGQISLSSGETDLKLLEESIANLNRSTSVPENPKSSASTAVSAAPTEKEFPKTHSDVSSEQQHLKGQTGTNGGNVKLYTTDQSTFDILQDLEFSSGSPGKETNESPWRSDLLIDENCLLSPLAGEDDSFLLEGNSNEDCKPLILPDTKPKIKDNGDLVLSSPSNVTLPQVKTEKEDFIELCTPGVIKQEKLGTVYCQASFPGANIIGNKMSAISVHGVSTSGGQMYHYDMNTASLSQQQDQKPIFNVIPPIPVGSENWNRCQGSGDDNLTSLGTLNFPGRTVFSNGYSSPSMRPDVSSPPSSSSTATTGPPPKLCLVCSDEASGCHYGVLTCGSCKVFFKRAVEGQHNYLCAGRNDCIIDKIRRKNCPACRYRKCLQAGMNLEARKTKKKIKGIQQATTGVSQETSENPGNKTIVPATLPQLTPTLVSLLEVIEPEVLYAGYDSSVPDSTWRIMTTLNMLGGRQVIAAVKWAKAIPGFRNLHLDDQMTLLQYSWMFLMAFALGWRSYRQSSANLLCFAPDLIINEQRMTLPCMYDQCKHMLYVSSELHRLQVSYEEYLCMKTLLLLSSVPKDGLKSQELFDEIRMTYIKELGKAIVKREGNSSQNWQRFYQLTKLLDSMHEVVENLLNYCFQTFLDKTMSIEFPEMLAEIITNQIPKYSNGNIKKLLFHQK
Procedure, shortened: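 GR-bla HeLa cells carrying a GRE-driven beta-lactamase reporter, exposed to compounds for 18 h at 37 C. Reporter activation read as fluorescence after 2 h with LiveBLAzer B/G FRET substrate at room temperature.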

[17] = qHTS assay for small molecule disruptors of the mitochondrial membrane potential (AID 720635); further: potency means the concentration at half of the fitted maximal effect
Procedure, shortened: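 Mitochondrial membrane potential tracked with Mito-MPS dye, red aggregates (ex 540/em 590 nm) against green monomers (ex 490/em 535 nm). Compound treatment 1 hr at 37C, dye 30 min in HepG2.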

[18] = qHTS assay for small molecule agonists of the p53 signaling pathway - cell viability (AID 651633; calls by dose curve; further: nearly all actives have a fitted effect of over 30% in size; further: potency means the concentration at half of the fitted maximal effect)
Procedure, shortened: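 Viability counter-read: CellTiter-Glo luminescence (30 min, room temperature) in the same p53RE-bla plates. These plates had been exposed to compounds for 16 h at 37 C.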

[19] = target: Glucocorticoid receptor (Homo sapiens) (UniProt P04150); experiment: qHTS assay to identify small molecule antagonists of the glucocorticoid receptor (GR) signaling pathway (AID 720692; active means well fitted inhibition curve with a large enough effect in the signal ratio in the repeat runs, not every such curve was filed as active; the % refers to the signal ratio; further: potency means the concentration at half of the fitted maximal effect)
Procedure, shortened: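 GR-bla HeLa cells carrying a GRE-driven beta-lactamase reporter received compound after 4 h plating, then dexamethasone (5 nM final). After 18 h at 37C, the FRET substrate was loaded for 2 h at room temperature and fluorescence read.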

Measured: Potency

O=C(O)C1(c2ccc3c(c2)OC[C@H](Cc2ccc(-c4ccccc4)cc2)[C@H]3O)CCCC1
not listed: [14] | [15] | [16] | [17] | [18] | [19]
inactive: all other assays above

CO/N=C(/C(=O)OC)c1ccccc1COc1ccccc1C
not listed: [3] | [6] | [7] | [17] | [18] | [19]
inactive: all other assays above

CCCCC(O)(Cn1cncn1)c1ccc(Cl)cc1Cl (configuration not stated)
active: [17] 54.4 µM
not listed: [2] | [3] | [13] | [18] | [19]
inactive: all other assays above

CC(C)O.CC(C)O.OCCN(CCO)CCO.OCCN(CCO)CCO.[Ti]
not listed: [1] | [3] | [16] | [17] | [18] | [19]
inactive: all other assays above

CCOP(=S)(OCC)SCn1nnc2ccccc2c1=O
active: [18] 27.3 µM | [3] 27.3 µM | [17] 27.3 µM
not listed: [1] | [2] | [12] | [13] | [19]
inactive: all other assays above

CN(N=O)c1ccc([N+](=O)[O-])cc1
not listed: [1] | [7] | [12] | [14] | [16] | [19]
inactive: all other assays above

O=C1C(=O)c2cccc3cccc1c23
active: [2] 54.4 µM | [17] 54.4 µM
not listed: [1] | [3] | [6] | [16] | [19]
inactive: all other assays above

CC(C)(C)c1cc([N+](=O)[O-])cc([N+](=O)[O-])c1O
active: [2] 6.09 µM | [17] 0.484 µM
not listed: [1] | [3] | [12] | [16] | [18] | [19]
inactive: all other assays above

CC(=O)c1cc2c(cc1C)C(C)(C)C(C)CC2(C)C (configuration not stated)
active: [18] 61.1 µM | [17] 54.5 µM
not listed: [1] | [3] | [16] | [19]
inactive: all other assays above

O=C=Nc1ccc(Cl)cc1
active: [3] 21.7 µM | [17] 0.172 µM
not listed: [1] | [2] | [15] | [16] | [19]
inactive: all other assays above

O=C1c2ccccc2C(=O)C1C(=O)C(c1ccccc1)c1ccccc1
active: [17] 21.1 µM | [19] 21.3 µM
not listed: [1] | [6] | [7] | [16] | [18]
inactive: all other assays above

Cc1ccccc1CCl
not listed: [1] | [7] | [17] | [19]
inactive: all other assays above

O=[N+]([O-])c1ccc(F)c([N+](=O)[O-])c1
inactive: [18] | [4] | [5] | [15] | [8] | [9] | [10] | [11] | [12] | [13]
active: [2] 10.6 µM and 27.6 µM

NC(=O)C(Cl)(Cl)Cl
not listed: [1] | [7] | [12] | [13] | [16] | [19]
inactive: all other assays above

[CH3][Sn]([CH3])([Cl])[Cl]
not listed: [1] | [16] | [18] | [19]
inactive: all other assays above

NS(=O)(=O)C(F)(F)C(F)(F)C(F)(F)C(F)(F)C(F)(F)C(F)(F)C(F)(F)C(F)(F)F
active: [17] 1.93 µM
not listed: [1] | [3] | [6] | [7] | [16] | [18] | [19]
inactive: all other assays above

CC(C)(C)C(O)C(Oc1ccc(Cl)cc1)n1cncn1 (configuration not stated)
not listed: [2] | [3] | [7] | [15] | [16] | [17] | [18] | [19]
inactive: all other assays above

Cl/C=C\C[N+]12CN3CN(CN(C3)C1)C2
not listed: [1] | [7] | [12] | [14] | [19]
inactive: all other assays above

O=C(O)C(F)(F)C(F)(F)C(F)(F)C(F)(F)C(F)(F)C(F)(F)C(F)(F)C(F)(F)C(F)(F)F
not listed: [17] | [18]
inactive: all other assays above

O=C(NC(=O)c1c(F)cccc1F)Nc1ccc(OC(F)(F)C(F)OC(F)(F)F)c(Cl)c1 (configuration not stated)
not listed: [13] | [15] | [16] | [17] | [18]
inactive: all other assays above

CC1C(=O)C[C@]2(C(C)C)C[C@H]12 (some centres not stated)
not listed: [1] | [13] | [16] | [19]
inactive: all other assays above

BrCC(Br)C1CCC(Br)C(Br)C1 (configuration not stated)
active: [17] 27.2 µM
not listed: [1] | [19]
inactive: all other assays above

Clc1cccc2ccccc12
not listed: [1] | [14] | [16] | [18] | [19]
inactive: all other assays above

O=[Se]=O
active: [2] 0.764 µM
not listed: [1] | [3] | [17]
inactive: all other assays above

C=CCN1CC[C@]23c4c5ccc(O)c4O[C@H]2C(=O)CC[C@@]3(O)[C@H]1C5
not listed: [1] | [6] | [12] | [13] | [16] | [19]
inactive: all other assays above

CCOP(=S)(Oc1ccc([N+](=O)[O-])cc1)c1ccccc1 (configuration not stated)
active: [17] 21.7 µM
not listed: [3] | [6] | [13] | [14] | [16] | [18] | [19]
inactive: all other assays above

NC(=O)CI
not listed: [1] | [7] | [13] | [16] | [17] | [19]
inactive: all other assays above
